Measured values taken from the supplement of paper PMC10849652.
Of roughly 8,800 targets only a part is listed; those with a hit were picked by preference. About 0.5% of all pairs of compound and target were hits.

Assays:
Assay in all cases: log2 fold change, soluble protein after heating vs DMSO (PISA); higher = thermal stabilisation; K562 lysate, 10 uM; active = over 0.2 and 3.5 SD of the protein, either way, in both replicates (recomputed)
[1] = compound: C1=CC=C(C=C1)[C@H](COC2=CC3=C(C=C2)NC(=O)N3)NC(=O)C4=CC=CN(C4=O)CC5=CC(=C(C=C5)F)F
How it was run: (§1)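 K562 pellets were dounce-homogenised in PBS pH 7.4 with 1 mM MgCl2, and the crude extract at 1 mg/mL protein was treated with 10 μM compound for 30 min. Aliquots were heated for 3 min across 48°C-58°C, pooled, and brought to 0.5% NP-40 at 4°C; soluble protein was the supernatant after 21,000xg for 90 min. Soluble protein was quantified by TMTpro 16plex LC-MS/MS with channel sums equalised, and reported as log2 fold change in thermal stability against DMSO controls, with values from duplicates.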

[2] = compound: CC1=C(SC2=C1C(=N[C@H](C3=NN=C(N32)C)CC(=O)N)C4=CC=C(C=C4)Cl)C
How it was run: as §1

[3] = compound: CC1=C2C(=CC=C1)N=C(N(C2=O)C3=CC=CC=C3C)CN4C=NC5=C(N=CN=C54)N
How it was run: as §1

[4] = compound: Cc1sc2c(c1C)C(c1ccc(Cl)cc1)=N[C@@H](CC(=O)OC(C)(C)C)c1nnc(C)n1-2
How it was run: as §1

[5] = compound: c1ccc([C@@H]2C[C@H]2NC2CCNCC2)cc1
How it was run: as §1

Measured: log2 fold change

TDRD3 isoform 3 (UniProt Q9H7E2)
UniProt Q9H7E2, sequence (Q9H7E2 whole entry, looked up): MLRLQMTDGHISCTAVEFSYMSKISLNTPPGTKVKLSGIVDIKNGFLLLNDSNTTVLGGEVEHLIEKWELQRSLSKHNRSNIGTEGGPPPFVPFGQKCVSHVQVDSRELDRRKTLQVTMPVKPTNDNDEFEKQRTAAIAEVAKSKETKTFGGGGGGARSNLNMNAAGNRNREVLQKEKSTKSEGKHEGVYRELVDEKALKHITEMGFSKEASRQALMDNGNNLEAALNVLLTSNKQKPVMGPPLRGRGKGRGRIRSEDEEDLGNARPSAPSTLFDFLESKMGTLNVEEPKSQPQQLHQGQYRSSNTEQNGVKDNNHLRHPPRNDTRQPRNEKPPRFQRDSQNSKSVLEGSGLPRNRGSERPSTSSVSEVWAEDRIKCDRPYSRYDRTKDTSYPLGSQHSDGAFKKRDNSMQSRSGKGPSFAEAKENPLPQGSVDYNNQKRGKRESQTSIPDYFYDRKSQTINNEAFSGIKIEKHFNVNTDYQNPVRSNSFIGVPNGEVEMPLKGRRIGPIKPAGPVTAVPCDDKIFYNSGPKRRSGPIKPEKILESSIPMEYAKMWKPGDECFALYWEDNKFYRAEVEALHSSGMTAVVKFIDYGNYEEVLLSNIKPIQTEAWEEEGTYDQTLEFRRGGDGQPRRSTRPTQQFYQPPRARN
inactive: [1] 0.082 | [2] 0.037 | [3] 0.027 | [4] 0.065 | [5] -0.01

TBC1D20 isoform 3 (UniProt Q96BZ9)
UniProt Q96BZ9, sequence (Q96BZ9 whole entry, looked up): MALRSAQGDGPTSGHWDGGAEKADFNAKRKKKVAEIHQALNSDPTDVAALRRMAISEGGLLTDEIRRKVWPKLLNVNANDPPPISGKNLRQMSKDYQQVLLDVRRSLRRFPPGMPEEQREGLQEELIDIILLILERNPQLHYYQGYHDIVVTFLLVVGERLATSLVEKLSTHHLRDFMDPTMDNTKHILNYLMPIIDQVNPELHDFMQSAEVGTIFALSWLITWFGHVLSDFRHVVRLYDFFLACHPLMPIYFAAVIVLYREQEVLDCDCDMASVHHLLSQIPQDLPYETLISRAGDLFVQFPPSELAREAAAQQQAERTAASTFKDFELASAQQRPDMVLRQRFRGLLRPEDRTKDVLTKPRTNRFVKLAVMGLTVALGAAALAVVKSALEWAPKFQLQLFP
inactive: [1] -0.08 | [2] -0.07 | [3] 0.005 | [4] -0.007 | [5] 0.015

TRAF2 isoform 2 (UniProt Q12933)
UniProt Q12933, sequence (Q12933 whole entry, looked up): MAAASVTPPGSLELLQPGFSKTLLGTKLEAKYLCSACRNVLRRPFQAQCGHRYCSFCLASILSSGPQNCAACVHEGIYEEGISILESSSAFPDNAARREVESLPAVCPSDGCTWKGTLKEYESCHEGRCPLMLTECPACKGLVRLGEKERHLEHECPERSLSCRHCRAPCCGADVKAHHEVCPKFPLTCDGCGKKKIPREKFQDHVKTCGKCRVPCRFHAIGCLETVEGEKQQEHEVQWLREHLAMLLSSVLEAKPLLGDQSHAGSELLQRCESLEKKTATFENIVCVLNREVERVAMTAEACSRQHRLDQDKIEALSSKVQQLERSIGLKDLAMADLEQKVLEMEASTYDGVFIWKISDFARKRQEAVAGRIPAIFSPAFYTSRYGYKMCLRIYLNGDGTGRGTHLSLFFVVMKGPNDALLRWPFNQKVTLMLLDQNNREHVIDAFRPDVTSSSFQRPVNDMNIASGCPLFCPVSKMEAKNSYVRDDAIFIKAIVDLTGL
inactive: [1] -0.006 | [2] 0.005 | [3] -0.005 | [4] -0.002 | [5] -0.015

TDRKH (UniProt Q9Y2W6)
UniProt Q9Y2W6, sequence (Q9Y2W6 whole entry, looked up): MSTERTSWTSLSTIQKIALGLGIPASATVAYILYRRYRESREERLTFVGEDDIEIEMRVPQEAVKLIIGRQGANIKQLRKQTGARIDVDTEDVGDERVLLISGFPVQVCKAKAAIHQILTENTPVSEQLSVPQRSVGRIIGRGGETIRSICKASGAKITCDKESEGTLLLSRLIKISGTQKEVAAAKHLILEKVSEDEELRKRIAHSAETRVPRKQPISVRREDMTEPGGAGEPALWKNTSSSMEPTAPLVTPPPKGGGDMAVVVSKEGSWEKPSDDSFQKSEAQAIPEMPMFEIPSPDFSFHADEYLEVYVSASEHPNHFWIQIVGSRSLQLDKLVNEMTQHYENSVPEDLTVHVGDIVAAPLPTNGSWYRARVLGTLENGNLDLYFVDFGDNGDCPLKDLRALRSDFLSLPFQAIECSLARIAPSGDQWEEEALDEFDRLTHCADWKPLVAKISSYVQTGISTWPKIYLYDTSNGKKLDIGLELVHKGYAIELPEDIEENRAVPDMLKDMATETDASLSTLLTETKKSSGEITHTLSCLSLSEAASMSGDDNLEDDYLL
inactive: [1] -0.02 | [2] -0.028 | [3] 0.1 | [4] 0.005 | [5] -0.053

THADA (UniProt Q6YHU6)
UniProt Q6YHU6, sequence (Q6YHU6 whole entry, looked up): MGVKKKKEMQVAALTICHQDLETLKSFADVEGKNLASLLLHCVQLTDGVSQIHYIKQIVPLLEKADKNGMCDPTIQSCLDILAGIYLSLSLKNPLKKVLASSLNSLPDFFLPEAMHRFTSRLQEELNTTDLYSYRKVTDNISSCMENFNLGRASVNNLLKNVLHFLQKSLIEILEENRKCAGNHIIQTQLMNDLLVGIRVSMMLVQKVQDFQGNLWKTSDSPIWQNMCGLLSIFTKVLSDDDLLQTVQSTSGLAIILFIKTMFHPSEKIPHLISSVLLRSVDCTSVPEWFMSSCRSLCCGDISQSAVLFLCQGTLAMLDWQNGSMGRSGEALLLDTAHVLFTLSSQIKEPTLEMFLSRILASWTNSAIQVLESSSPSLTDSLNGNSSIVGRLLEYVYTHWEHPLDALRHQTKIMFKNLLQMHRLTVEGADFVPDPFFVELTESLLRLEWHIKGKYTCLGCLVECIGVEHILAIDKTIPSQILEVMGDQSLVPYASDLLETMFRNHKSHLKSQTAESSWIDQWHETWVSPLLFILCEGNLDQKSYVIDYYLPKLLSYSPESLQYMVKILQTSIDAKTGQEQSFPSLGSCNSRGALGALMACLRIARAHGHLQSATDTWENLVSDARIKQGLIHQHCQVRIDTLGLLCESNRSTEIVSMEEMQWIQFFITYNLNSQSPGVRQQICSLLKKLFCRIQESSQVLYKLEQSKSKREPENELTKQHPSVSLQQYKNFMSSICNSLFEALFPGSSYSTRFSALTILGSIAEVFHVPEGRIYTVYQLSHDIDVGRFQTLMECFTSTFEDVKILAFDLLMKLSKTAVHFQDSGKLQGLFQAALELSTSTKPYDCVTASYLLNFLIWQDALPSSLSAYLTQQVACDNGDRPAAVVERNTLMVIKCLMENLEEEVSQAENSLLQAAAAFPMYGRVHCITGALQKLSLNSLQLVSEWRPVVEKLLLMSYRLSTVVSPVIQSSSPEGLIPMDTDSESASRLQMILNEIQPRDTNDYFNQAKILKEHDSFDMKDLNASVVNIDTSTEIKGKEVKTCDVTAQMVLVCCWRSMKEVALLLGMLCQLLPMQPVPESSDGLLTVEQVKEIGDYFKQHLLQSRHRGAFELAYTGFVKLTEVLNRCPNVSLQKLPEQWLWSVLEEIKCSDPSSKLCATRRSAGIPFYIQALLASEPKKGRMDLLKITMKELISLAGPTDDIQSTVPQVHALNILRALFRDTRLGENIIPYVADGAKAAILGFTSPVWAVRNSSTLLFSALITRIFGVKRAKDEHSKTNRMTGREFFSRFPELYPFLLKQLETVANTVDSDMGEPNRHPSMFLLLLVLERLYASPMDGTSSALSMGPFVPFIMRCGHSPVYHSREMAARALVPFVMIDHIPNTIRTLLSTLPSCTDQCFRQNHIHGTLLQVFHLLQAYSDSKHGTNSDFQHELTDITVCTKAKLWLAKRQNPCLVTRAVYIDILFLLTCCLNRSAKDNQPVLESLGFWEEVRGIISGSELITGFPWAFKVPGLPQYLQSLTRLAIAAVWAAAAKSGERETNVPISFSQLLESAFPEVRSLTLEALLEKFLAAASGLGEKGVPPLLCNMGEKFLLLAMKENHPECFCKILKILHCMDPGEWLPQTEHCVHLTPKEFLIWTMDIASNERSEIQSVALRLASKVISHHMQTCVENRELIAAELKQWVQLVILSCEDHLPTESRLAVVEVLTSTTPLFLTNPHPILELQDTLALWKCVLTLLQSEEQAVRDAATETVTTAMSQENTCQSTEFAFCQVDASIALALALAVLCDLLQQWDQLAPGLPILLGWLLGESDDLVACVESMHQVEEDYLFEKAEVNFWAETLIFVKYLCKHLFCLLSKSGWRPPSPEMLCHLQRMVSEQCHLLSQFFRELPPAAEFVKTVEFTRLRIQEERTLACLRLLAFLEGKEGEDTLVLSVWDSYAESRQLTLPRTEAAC
inactive: [1] -0.028 | [2] -0.016 | [3] 0.069 | [4] 0.007 | [5] 0.028

UBR1 (UniProt Q8IWV7)
inactive: [1] -0.032 | [2] 0.002 | [3] -0.026 | [4] 0.026 | [5] 0

TNIK (UniProt C9J338)
inactive: [1] -0.028 | [2] 0.067 | [3] 0.135 | [4] -0.225 | [5] -0.375

TUBB4B (UniProt P68371)
UniProt P68371, sequence (P68371 whole entry, looked up): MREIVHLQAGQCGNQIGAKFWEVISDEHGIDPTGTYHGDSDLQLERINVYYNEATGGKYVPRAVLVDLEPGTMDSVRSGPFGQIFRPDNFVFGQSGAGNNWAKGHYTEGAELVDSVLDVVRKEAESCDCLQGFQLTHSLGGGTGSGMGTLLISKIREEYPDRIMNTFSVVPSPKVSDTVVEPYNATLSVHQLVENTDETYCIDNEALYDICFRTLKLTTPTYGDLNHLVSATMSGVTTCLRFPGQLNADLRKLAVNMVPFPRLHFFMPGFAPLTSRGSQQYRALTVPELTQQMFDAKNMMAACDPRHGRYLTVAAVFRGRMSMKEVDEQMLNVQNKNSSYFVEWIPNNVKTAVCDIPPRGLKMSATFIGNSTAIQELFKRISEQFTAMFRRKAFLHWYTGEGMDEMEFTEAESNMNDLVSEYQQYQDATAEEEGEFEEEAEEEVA
inactive: [1] 0.001 | [2] 0.03 | [3] 0.018 | [4] 0.042 | [5] 0.049

TTMP isoform 3 (UniProt Q5BVD1)
UniProt Q5BVD1, sequence (Q5BVD1 whole entry, looked up): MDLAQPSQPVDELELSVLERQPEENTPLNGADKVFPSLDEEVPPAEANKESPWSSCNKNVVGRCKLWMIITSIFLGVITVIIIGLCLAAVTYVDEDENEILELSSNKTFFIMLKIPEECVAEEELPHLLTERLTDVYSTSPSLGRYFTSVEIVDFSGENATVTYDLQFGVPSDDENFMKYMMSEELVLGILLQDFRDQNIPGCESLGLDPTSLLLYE
inactive: [1] -0.051 | [2] 0.091 | [3] 0.135 | [4] -0.148 | [5] -0.498
